FMDV inh: antivirals against foot and mouth disease virus; Potency, µM (series often up to 57.9 µM), inactives show at the highest dose activity change, negative = inhibition, most hits filed as inhibitors; hit rate 1.2% among 410,000; FMDV antiviral cell-based qHTS; calls by dose curve; tested in HEK293T cells; also: read-out not given here; nearly all actives have a fitted effect of over 45% in size
Vaccinia Venus: inhibitors of vaccinia virus (Venus reporter). Potency, µM (titrated, usually from 36.5 µM), for inactives: at the top dose activity change, negative = inhibition, usual class: inhibitors. Vaccinia virus Venus reporter expression, fluorescence. AID 720580. hit rate 0.46% among 330,000; calls by dose curve; tested in A549 cells; also: nearly all actives have a fitted effect of over 30% in size
Marburg entry inh: Marburg virus entry inhibition. hit rate 1.8% among 300,000. AID 540276. Potency, µM (doses to about 37.8 µM), for inactives: at the top dose activity change, negative = inhibition, hits mostly inhibitors. Marburg virus pseudotyped entry inhibition, cell reporter; calls by dose curve; tested in HEK293 cells
Vaccinia mCherry: vaccinia inhibition (mCherry reporter). Vaccinia virus mCherry reporter infection, fluorescence. Potency, µM (highest dose often 36.5 µM), for inactives: at the top dose activity change, negative = inhibition, most hits filed as inhibitors. hit rate 0.63% among 310,000. AID 720579; calls by dose curve; tested in A549 cells; also: nearly all actives have a fitted effect of over 35% in size
Lassa entry inh: Lassa virus entry inhibition; Lassa virus pseudotype entry inhibition, cell reporter; Potency, µM (doses to about 37.9 µM), inactives show top-dose activity change, negative = inhibition, hits mostly inhibitors; hit rate 1.2% among 300,000; AID 540256; calls by dose curve; tested in HEK293 cells; also: nearly all actives have a fitted effect of over 50% in size
Sm TGR inh: inhibitors of Schistosoma mansoni thioredoxin glutathione reductase. Q962Y6. purified TGR, DTNB reduction, TNB absorbance 405 nm. Potency, µM (highest dose often 114 µM), inactives show top-dose activity change, negative = inhibition, actives largely listed as inhibitors. hit rate 3% among 360,000. AID 485364; active = well fitted inhibition curve with a large enough effect; inconclusive = small, poorly fitted or top-dose-only effect; inactive = no such curve, though single readings can be large or run the other way; also: nearly all actives have a fitted effect of over 60% in size
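TGR 20 nM + NADPH 100 uM (dispensed conc.), cpd preinc 15 min RT; start with NADPH (500 uM addition) then DTNB (15 mM addition). Kinetic TNB absorbance, 405 nm filter. Four-parameter Hill fit across titration.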
* hit, by the source's call; i = inactive; u = inconclusive; x = no result shown; [ ] = dose if it differs, or a comment. Hits are enriched below; roughly 5.4% of the tested compounds scored in any of these assays. % is scaled to controls: 0 for no effect and ±100 for the full control effect; potency is read from the fitted curve at half-maximal effect.

SMILES	FMDV inh	Vaccinia Venus	Marburg entry inh	Vaccinia mCherry	Lassa entry inh	Sm TGR inh
CC(C)CCNC(=O)C(=O)Nc1c2c(nn1-c1ccc(Cl)cc1)CSC2	-2%	-20%[7.34 µM]	x	-27%[7.34 µM]	-13%[46.1 µM]	1%
COc1cc(=O)n2c(c1C(=O)NCc1ccco1)CCN(Cc1ccc3ccccc3c1)CC2	-12%	-12%	x	i	x	x
CC(=O)NC(c1ccccc1)c1cc(Cl)c2cccnc2c1O (stereo not drawn)	-16%	u	13µM*	u	u	-23%
OCCCn1c(-c2ccccc2)csc1=Nc1ccccc1	u	-19%	u	-18%	-17%	4%
CCNCc1cc(Cl)c(OCc2ccccc2)c(OCC)c1	0%	-29%	u	-21%	u	5%
COc1ccc(OCC(=O)Nc2ccc(C(=O)OCc3cc(=O)n4nc(C)sc4n3)cc2)cc1	10µM*	-26%	x	i	2%[46.1 µM]	1%
CCC(=O)NC(c1cccs1)c1cc(Cl)c2cccnc2c1O (stereo not drawn)	-15%	u	x	u	x	-16%
Cn1c(NC[C@@H](O)c2ccccc2)nc2c1c(=O)n(Cc1ccc(Cl)cc1)c(=O)n2C	x	x	-7%	x	x	x
CC(=O)Nc1ccc(N=c2cc([N+](=O)[O-])cc(Cl)n2O)cc1	0%	u	u	8.9µM*	u	-29%
CC1=CC(C)(C)N(S(=O)(=O)c2ccc(C)cc2)c2cc(C)ccc21	x	u	2.6µM*	u	u	5%
Nc1ccc(-c2c3ccc(=O)cc-3oc3cc(O)ccc23)cc1C(=O)O	4%	324%	3%[46.1 µM]	-14%	17%[46.1 µM]	u
c1ccc2c(C3=NNC(=NC4CC4)SC3)c[nH]c2c1	-61%	-14%	u	-9%	11µM*	7%
Nc1nnnn1/N=C/C=C/c1ccccc1	33%	-4%	3%	-19%	27%	0%
COc1cc(/C=C/CN2CCN(CCC(C)C)C(CCO)C2)ccc1O (stereo not drawn)	-7%	x	x	x	x	13µM*
O=C1C2CCCN2C(c2ccccc2)N1c1ccc(F)cc1 (stereo not drawn)	-20%	-3%	1%	-13%	x	0%
COc1ccc(NS(=O)(=O)c2cc(NC(=O)c3ccc(Cl)cc3)ccc2N2CCOCC2)cc1	67%	0%	1.1µM*	u	u	x
C=CCN1c2ccccc2[C@]23CCC(=O)N(Cc4cc(OC)c(OC)c(OC)c4)C2=NC(C(=O)OC)=C(C(=O)OC)[C@H]13	x	x	-7%[14.2 µM]	x	x	x
CSc1ccc(C(=O)C2CCCN(C(=O)c3nn(C)c(=O)c4ccccc34)C2)cc1 (stereo not drawn)	u	-18%	u	i	u	14µM*
CC(=O)Nc1ccc(/C=C/C(=O)c2ccc3c(c2)OCCO3)cc1	-28%	-20%	1%[46.1 µM]	u	-25%	0%
Cc1ccc(C2=NOC(=O)/C2=C\C=C\c2ccccc2)cc1	14µM*	9%	u	-7%	u	u
COc1ccc(-n2c(-c3ccc(Br)cc3)c[n+]3c2CCc2ccccc2-3)cc1	u	x	12µM*	x	u	2%
CCCCn1c(-c2ccc(C(C)(C)C)cc2)nc2cc3[nH]c(=O)c(C(C)C)nc3cc21	35µM*	u	x	10µM*	x	-16%
CC(C)(C)c1ccc(C(=O)N/C(=C\c2ccco2)C(=O)Nc2ccccc2C(=O)O)cc1	-24%	-1%	20%[46.1 µM]	i	-13%	40µM*
COc1ccc2nc(-c3ccc(N)cc3)[nH]c2c1	u	-13%	u	-13%	u	-3%
O=C(NC1(C(F)(F)F)NC(=O)N(CC2CCCCC2)C1=O)c1ccco1 (stereo not drawn)	x	0%	-5%	i	18%	79µM*
SMILES	FMDV inh	Vaccinia Venus	Marburg entry inh	Vaccinia mCherry	Lassa entry inh	Sm TGR inh
COc1ccc(Cn2c(=O)[nH]c3cc(C(=O)NC4CCN(Cc5ccccc5)CC4)ccc32)cc1	u	-22%	9.2µM*	-18%	-25%	x
Cc1oc(-c2ccccc2)nc1CSc1nnc(C)n2c1cc1sccc12	-4%	-17%	x	i	3%[46.1 µM]	-3%
O=C(O)CCCNc1cc(N2CCC3(CC2)OCCO3)c2noc3c2c1C(=O)c1ccccc1-3	x	x	-7%	x	x	8.9µM*
COc1ccc(/C(O)=C/C(=O)C(=O)NNC(=O)C(O)(c2ccccc2)c2ccccc2)cc1	-20%	1%	u	x	3%	15%
Clc1nc(CN2CCCCC2)nc2sc3c(c12)CCCC3	-8%	u	x	-18%	x	20µM*
Cc1cccc(C)c1NC(=O)CSc1nnc(-c2ccncc2)n1Cc1ccco1	x	-13%	1%	-16%	-5%	8%[11.4 µM]
CC1=NNC(=O)/C1=C\c1cn(-c2ccccc2)nc1-c1ccc(Cl)cc1	10µM*	8.9µM*	u	10µM*	u	7%
C[n+]1ccc(/C=C/c2ccc(C=S)cc2)c2ccccc21	x	112%	x	9%	x	x
COc1ccc(OCC(O)CN2CCCCCC2)cc1 (stereo not drawn)	6%	-5%	7%	-4%	12%[14.3 µM]	3%
S=C(NCc1ccccc1)Nc1ccc2cn[nH]c2c1	12%	-11%	1%[46.1 µM]	-9%	-5%[46.1 µM]	40µM*
CCC(=NCc1ccco1)c1c(O)n(-c2ccc(Cl)cc2)c(=O)[nH]c1=O	-25%	-18%	u	i	u	40µM*
CC/C(=N/O)C(=O)c1ccc(Br)cc1	6%	5%	1%[46.1 µM]	-23%	8.9µM*	20%
CCOc1ccccc1NC(=O)CSc1ccc(-c2sc(C)nc2C)nn1	25µM*	-28%	u	u	u	-2%
C=C1C(C)(C)[C@@H]2CC[C@]1(C(=O)Nc1nccs1)C2	x	x	-9%	x	x	x
CCSc1nnc(C(C)NC(=O)c2ccc(OC)cc2)n1C (stereo not drawn)	-6%	-5%	x	-5%	x	x
COC(=O)c1ccc2nc(C)cc(Nc3ccccc3C)c2c1	-18%	u	x	u	x	14%
Cc1ccc(S(=O)(=O)Nc2cccc3ncccc23)s1	28µM*	u	10µM*	u	8.9µM*	1%
Cc1ccc(S(=O)(=O)N2CCN(C(=O)c3c(C)nn(-c4ccccc4)c3Cl)CC2)cc1	x	-14%	-27%	-3%	u	0%
COc1ccc2nc(C)cc(Nc3ccc(Cl)c(Cl)c3)c2c1	u	-29%	x	u	u	0%
CC(=O)N1CCC(O)(c2cccc(C(F)(F)F)c2)CC1	x	-7%	-9%	i	0%	8%
CC(NC(=O)c1cc(COc2ccc3ncccc3c2)on1)c1ccc(F)cc1 (stereo not drawn)	1.8µM*	x	x	x	x	-14%
